Reference: PubChem BioAssay (NCATS)
Calls of active or inactive are those of the source. Rule as the data show it: active = potency below about 10 µM; inactive = the rest.

Molecular target: Lysosomal acid glucosylceramidase (Homo sapiens) (UniProt P04062)
Experiment: Glucocerebrosidase-p2 (AID 348)
Settings: purified GBA, blue fluorogenic substrate, 40 min
Summary of the method: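 Compounds titrated from 0.6 nM upwards against 0.2 nM enzyme in pH 5.9 citric acid/KH2PO4, taurocholate, tween-20; blue fluorogenic substrate 80 uM, 40 min room temperature, stopped and read Ex 365/Em 440 for AC50.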
Potency is read from the fitted curve at half-maximal effect.

Sequence of Lysosomal acid glucosylceramidase (Homo sapiens) (P04062 whole entry, looked up): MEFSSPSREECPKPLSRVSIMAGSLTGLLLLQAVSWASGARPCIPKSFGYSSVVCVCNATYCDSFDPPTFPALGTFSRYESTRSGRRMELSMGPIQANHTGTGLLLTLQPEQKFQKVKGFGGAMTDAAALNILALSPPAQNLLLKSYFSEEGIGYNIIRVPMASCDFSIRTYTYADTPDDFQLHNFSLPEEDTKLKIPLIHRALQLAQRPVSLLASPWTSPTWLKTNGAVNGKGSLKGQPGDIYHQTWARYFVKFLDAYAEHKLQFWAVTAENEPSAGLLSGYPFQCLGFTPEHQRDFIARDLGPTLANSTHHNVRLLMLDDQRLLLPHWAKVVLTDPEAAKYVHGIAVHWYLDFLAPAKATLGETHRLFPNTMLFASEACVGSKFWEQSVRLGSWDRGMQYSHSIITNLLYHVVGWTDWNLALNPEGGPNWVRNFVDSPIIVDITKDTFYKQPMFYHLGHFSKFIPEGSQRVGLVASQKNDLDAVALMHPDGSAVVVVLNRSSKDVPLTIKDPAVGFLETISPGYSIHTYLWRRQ

Potency, active:
c1ccc2c(NC3CC3)nc(-c3ccoc3)nc2c1 3.8 µM

Potency, inactive:
CN(C)C(=O)c1ccc(-c2ccc3ncnc(N(C)Cc4ccco4)c3c2)cc1 > 11.4 µM
Cc1ccccc1-c1nccc(-n2ccnc2)n1 > 11.4 µM
CN(C)Cc1ccccc1-c1nccc(NC2CC2)n1 > 11.4 µM
N#Cc1cccc(-c2cc(-n3ccnc3)ncn2)c1 > 11.4 µM
CN(C)C(=O)c1ccc(-c2ccc3ncnc(Nc4ccccc4)c3c2)cc1 > 11.4 µM
COc1cccc(-c2cncnc2NCCc2cnc[nH]2)c1 > 11.4 µM
FC(F)(F)c1ccccc1-c1cncnc1NCCc1cnc[nH]1 > 11.4 µM
CN(Cc1ccco1)c1ccnc(-c2ccoc2)n1 > 11.4 µM
COc1cccc(-c2nc(NCc3cnc(C)cn3)c3ccccc3n2)c1 > 11.4 µM
c1cncc(-c2ccc3ncnc(N4CCNCC4)c3c2)c1 > 11.4 µM
CN(C)C(=O)c1ccc(-c2cncnc2NCCN2CCOCC2)cc1 > 11.4 µM
CC(=O)NCCNc1nc(-c2ccc3c(c2)OCO3)nc2ccccc12 > 11.4 µM
N#Cc1cccc(-c2cc(NCc3cccnc3)ncn2)c1 > 11.4 µM
c1ccc(Nc2ncncc2-c2ccc3c(c2)OCO3)cc1 > 11.4 µM
c1ncc(-c2ccc3c(c2)OCO3)c(NCCc2cnc[nH]2)n1 > 11.4 µM
